From PubChem BioAssay
Unmarked numbers belong to inactive results. No rule for the calls is given here.

target: Pantothenate synthetase (Mycobacterium tuberculosis (strain ATCC 25618 / H37Rv)) (UniProt P9WIL5); assay: Recombinant Mtb pantothenate synthetase (PanC) inhibitors, coupled enzyme, confirmatory (AID 375); conditions: coupled enzyme assay; at 10 µM, hits give high values;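 also: 0% = full reaction with vehicle and 100% = no enzyme background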
Sequence (P9WIL5 whole entry, looked up): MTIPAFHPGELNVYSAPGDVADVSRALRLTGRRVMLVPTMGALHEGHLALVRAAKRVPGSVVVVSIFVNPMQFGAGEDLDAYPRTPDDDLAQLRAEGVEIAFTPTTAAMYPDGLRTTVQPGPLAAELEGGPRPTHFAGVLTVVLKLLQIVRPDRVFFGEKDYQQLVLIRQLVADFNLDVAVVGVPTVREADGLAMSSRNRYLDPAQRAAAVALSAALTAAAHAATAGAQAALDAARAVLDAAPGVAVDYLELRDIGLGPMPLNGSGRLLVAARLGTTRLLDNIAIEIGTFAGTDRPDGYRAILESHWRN

Row | Compound | inhibition [%]
1 | CCOc1ccc(NC(=O)C(C)Sc2nnc(C)n2C)cc1 (stereo not given) | 0
2 | COc1cccc(-c2nnc3sc(-c4ccc(C)cc4)nn23)c1 | 0
3 | CC(=O)NCCC(=O)Nc1ccc(C)c(F)c1 | 6
4 | CC1CCN(S(=O)(=O)c2ccc3[nH]cc(C(=O)NCCN4CCOCC4)c(=O)c3c2)CC1 | 0
5 | COC(=O)c1ccccc1S(=O)(=O)NC(=O)c1ccccc1 | 0
6 | COc1ccc(OC)c(S(=O)(=O)Nc2ccccc2C(=O)O)c1 | 6
7 | COC(=O)Nc1sc2c(c1C(=O)N1CCOCC1)CCC(C)C2 (stereo not given) | 0
8 | CCCc1ccccc1OCCNC(C)=O | 3
9 | c1ccc(CN2C3=NCCCN3c3ccccc32)cc1 | 0
10 | CCOc1ccc(C(=O)CN2CCN(S(=O)(=O)c3ccc(OC)cc3)CC2)cc1 | 1
11 | CCC(CC)C(=O)NCCc1cc2ccc(C)cc2[nH]c1=O | 0
12 | O=C(OCc1cc2ccccc2[nH]c1=O)c1ccco1 | 0
13 | Cn1c2c(c(=O)n(C)c1=O)C(NC(=O)C(C)(C)C)(C(F)(F)F)C(=O)N2 (stereo not given) | 0
14 | C=CCn1c(SCC(=O)NCCCC)nc2scc(-c3ccco3)c2c1=O | 0
15 | COC(=O)c1ccccc1NC(=O)c1ccc(COc2ccccc2)o1 | 0
16 | CCOc1ccc(N(CC(=O)NCc2cccc(OC)c2)S(=O)(=O)c2c(C)noc2C)cc1 | 6
17 | Cc1nn(C)cc1/C=N/O | 0
18 | CC(=O)c1cc(Cl)ccc1OC(=O)c1ccco1 | 0
19 | Cc1cc(C)nc(NC(=O)c2c(-c3c(Cl)cccc3Cl)noc2C)n1 | 2
20 | COc1cc(NS(=O)(=O)c2ccc(N)cc2)ncn1 | 0

Row | Compound | inhibition [%]
21 | CCCCN(Cc1cc2cc(OC)ccc2[nH]c1=O)C(=O)COc1ccccc1 | 2
22 | CCC(=O)c1ccc(OC(=O)c2ccc(Br)o2)cc1 | 7
23 | CN(C)c1ccc(/C=C/c2ccncc2)cc1 | 1
24 | CCN(CC)c1nc2nonc2nc1N(CC)CC | 0
25 | CCOc1ccc(NC(=O)CSc2nnc(Cc3cccn3C)n2-c2ccc(OC)cc2)cc1 | 1
26 | N#Cc1nc(-c2ccco2)oc1NCc1ccco1 | 11
27 | O=C(c1ccccc1)c1coc2ccc(O)c(CN3CCOCC3)c12 | 4
28 | CCC(C)(C)n1nnnc1C(c1ccc(OC)c(OC)c1)N1CCN(c2ccc(F)cc2)CC1 (stereo not given) | 0
29 | Cn1c(=O)c2c(nc(SCCCC#N)n2Cc2ccccc2F)n(C)c1=O | 0
30 | CN(CC(=O)N1CCN(C2CCCCC2)CC1)S(=O)(=O)c1cccc2nsnc12 | 8
31 | CCc1ccc2[nH]c(=O)c(C(c3nnnn3CC3CCCO3)N3CCCc4ccccc43)cc2c1 (stereo not given) | 0
32 | CCC(=O)Nc1nn(C)c2nc3c(C)cccc3cc12 | 0
33 | NC(N)=NC(N)=NCCc1ccccc1 | 4
34 | O=S1(=O)CCC(NS(=O)(=O)/C=C/c2ccccc2)C1 (stereo not given) | 8
35 | C=CCOc1ccc(/C(O)=C2\C(=O)C(=O)N(CCOC)C2c2cccnc2)cc1 (stereo not given) | 0
36 | CCn1cc(C(=O)NCCN(C)CCc2ccccc2)c(=O)c2cc(S(=O)(=O)N(C)C)ccc21 | 4
37 | CCOC(=O)c1cc2oc(C)cc2n1CC(=O)OC1CCCCC1 | 1
38 | Cc1ccc(NC(=O)CSc2nnc(CCCCCNC(=O)OC(C)(C)C)o2)c(C)c1 | 6
39 | CN(CCc1ccccn1)C(=O)CCNC(=O)Cn1cnc2ccccc2c1=O | 1
40 | CC(=O)c1c(C)nn(C(C)CC(=O)O)c1C (stereo not given) | 0
